Shown are actives, neighbours in structure and some others; about 3.1% of the full set was active somewhere.
UHRF1 binding = human UHRF1 methylated DNA binding inhibitors; Q96T88; UHRF1 binding to methylated oligo, TR-FRET; inhibition, % at 4.4 µM; hit rate 0.75% among 370,000; in the data active means inhibition above about 21%;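 further: UHRF1 SRA domain binding a hemimethylated CpG hairpin DNA probe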
LEDGF integ inh = blocks HIV-1 LEDGF/p75-dependent DNA integration; TR-FRET IN-LEDGF/p75 DNA integration, Eu/Cy5; inhibition, % at 3.7 µM; hit rate 0.64% among 370,000;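 active means inhibition above the screen-wide mean plus 3 SD, cut at about 13% in these data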;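 further: signal is the Cy5 over europium emission ratio at 671 and 618 nm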
MBD2 DNA inh = blocks human MBD2 binding to methylated DNA; hit rate 0.31% among 370,000; TR-FRET, MBD2 binding to methylated oligonucleotide; inhibition, % at 4.4 µM; Q9UBB5; in the data active means inhibition above about 13%
Target sequence (Q9UBB5 whole entry, looked up): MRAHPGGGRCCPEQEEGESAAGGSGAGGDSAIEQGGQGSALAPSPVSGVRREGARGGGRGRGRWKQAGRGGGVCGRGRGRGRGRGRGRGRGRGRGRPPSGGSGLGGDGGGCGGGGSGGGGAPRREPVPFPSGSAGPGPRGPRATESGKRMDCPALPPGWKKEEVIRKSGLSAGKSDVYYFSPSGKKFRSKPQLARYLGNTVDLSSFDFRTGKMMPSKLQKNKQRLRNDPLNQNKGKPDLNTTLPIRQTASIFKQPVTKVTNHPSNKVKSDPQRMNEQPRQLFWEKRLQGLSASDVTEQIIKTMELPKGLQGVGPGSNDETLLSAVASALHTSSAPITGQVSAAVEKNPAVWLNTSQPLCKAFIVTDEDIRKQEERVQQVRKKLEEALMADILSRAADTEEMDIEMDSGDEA
KLK7 zymogen act = activators of human kallikrein-7 zymogen | AID 652039 | P49862 | hit rate 0.9% among 370,000 | activation, % at 7 µM | purified proKLK7, EDANS-DABCYL substrate fluorescence; 100% is mature enzyme control, 0% vehicle;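 active means activation above the mean of all tested compounds plus 3 SD, computed per campaign excluding outliers beyond control limits, cut at about 13% in these data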
Target sequence (P49862 whole entry, looked up): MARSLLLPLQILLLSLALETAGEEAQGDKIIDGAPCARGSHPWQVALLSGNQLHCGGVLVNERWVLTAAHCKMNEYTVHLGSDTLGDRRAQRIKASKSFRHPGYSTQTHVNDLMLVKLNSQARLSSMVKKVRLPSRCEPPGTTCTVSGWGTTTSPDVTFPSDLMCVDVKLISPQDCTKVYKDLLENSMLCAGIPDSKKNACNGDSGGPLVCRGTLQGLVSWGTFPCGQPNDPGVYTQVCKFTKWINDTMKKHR
Rin1 Abl inh = human Rin1-Abl interaction inhibition | P00519+Q13671 | TR-FRET Rin1/Abl binding, biochemical | inhibition, % at 7.35 µM | hit rate 0.4% among 360,000 | AID 588664; in the data active means inhibition above about 5%, passing the limit was not always enough
Neddyl block = cullin neddylation inhibition; calls only at 25 µM; hit rate 0.58% among 360,000; TR-FRET cullin neddylation, biochemical; P61081+Q13564; in the data active means inhibition above about 36%
proKLK7 act conf = proKLK7 activation, confirmation. AID 686949. activation, % at 7 µM. purified proKLK7, EDANS-DABCYL substrate fluorescence; scaled: vehicle 0, mature enzyme 100. shares compounds with KLK7 zymogen act. hit rate 68% among 3,200;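 active means activation, as change over the incubation, above the mean of all tested compounds plus 3 SD, cut at about 13% in these data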
EDANS-DABCYL int = fluorescence interference counter-screen for KLK7 activators; AID 686952; shares compounds with KLK7 zymogen act; EDANS-DABCYL substrate fluorescence interference, no enzyme, 4 h; solvent 0%, active enzyme control 100%; hit rate 80% among 3,200; activation, % at 7 µM;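 active means activation above the all-compound mean plus 3 SD, ignoring values outside control-based bounds, cut at about 4.8% in these data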;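 further: value is the 4 h activation minus the activation read at time zero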
K7 EDANS ctr = EDANS fluorescence interference in dose response, no enzyme. shares compounds with KLK7 zymogen act. EDANS-DABCYL peptide fluorescence interference. EC50, µM. hit rate 20% among 250;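 active means compounds that raise the fluorescence signal in this interference counterscreen, with EC50 at or below 10 µM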;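 further: intact quenched peptide substrate alone read at 355 nm excitation and 520 nm emission; signal is fluorescence gain from T0 to T4 after four hours at room temperature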
Each line names hits and unclear results; the compound was inactive in the other large screens (follow-up assays come after a bar, where shown).

CN1C=CC(=CC=C2C=CC(=O)C=C2)C=C1	KLK7 zymogen act 50 | proKLK7 act conf inactive | EDANS-DABCYL int 14
O=c1c2cc(N3CCOCC3)ccc2[nH]c(=S)n1CCN1CCCC1	KLK7 zymogen act 80 (not shown: Neddyl block) | proKLK7 act conf 46 | EDANS-DABCYL int 54
CN(c1ccc(C(=O)Nc2ccc(CC#N)cc2)cc1)S(C)(=O)=O	none
O=C1NC(=O)C(Nc2cccc3ccccc23)S1 (configuration not stated)	none
CN(C(=S)Nc1ccc(Oc2ccccc2)cc1)c1ccc(O)cc1	none
CCCSc1nnc(-c2ccco2)n1C	none (no result: Rin1 Abl inh, Neddyl block)
C[C@H](O)[C@@H]1C(=O)N2CCc3c([nH]c4ccccc34)[C@@H]2C[C@@H]1N(C)C(=O)NC1CCCCC1	KLK7 zymogen act 36.5 (not shown: Neddyl block) | proKLK7 act conf 26.1 | EDANS-DABCYL int 21.4 | K7 EDANS ctr 8.36
O=C(Cc1ccccc1)N[C@@H]1c2ccccc2CC[C@@H]1OCc1ccccc1	none
CCc1cc2c(=O)c(-c3nc4ccccc4n3C)coc2c(CN2CCN(C)CC2)c1O	none (not shown: Neddyl block)
CCCCCCCCCOC(=O)C(CC(=O)O)N1CCOCC1 (configuration not stated)	none
COCCN(C(=O)c1ccc(-c2ccc(Cl)cc2)o1)c1c(N)n(Cc2ccccc2)c(=O)[nH]c1=O	KLK7 zymogen act 39 | proKLK7 act conf 29 | EDANS-DABCYL int 30
CCN(CC)Cc1c(O)c(Cl)cc2c3c(c(=O)oc12)CCCC3	KLK7 zymogen act 49 (not shown: Neddyl block) | proKLK7 act conf 66 | EDANS-DABCYL int 75
Cc1ccc(C)c(N(CC(=O)Nc2ccc(-c3nc4ccc(C)cc4s3)cc2)S(C)(=O)=O)c1	KLK7 zymogen act 20 (not shown: Neddyl block) | proKLK7 act conf inactive | EDANS-DABCYL int inactive
COc1ccc(S[C@]2(C(=O)N3CCOCC3)CC(=O)N(S(=O)(=O)c3ccc(F)cc3)[C@@H]2c2ccc(OC)cc2)cc1	none (no result: Rin1 Abl inh, Neddyl block)
CN(C)C(=O)CCc1ccc2c3c([nH]c2c1)[C@]1(CCC2CCCC2)[C@@H](C(=O)N2CCOCC2)C[C@H](CC(=O)NCCc2ccccn2)C(=O)N1CC3	none
NC(=O)N/N=C/c1cccc(OCc2ccc(F)cc2)c1	none
Cc1cccn2c(=O)c(/C=C(\C#N)S(=O)(=O)c3ccccc3)c(N3CCC(C(N)=O)CC3)nc12	none
CC[C@]12c3[nH]c4cc(-c5ccco5)ccc4c3CCN1C(=O)[C@@H](CC(=O)NCCCOC)C[C@@H]2C(=O)N1CCN(C(=O)c2ccco2)CC1	KLK7 zymogen act 137 (not shown: Neddyl block) | proKLK7 act conf 103 | EDANS-DABCYL int 124
COc1cc(OC)c(NC2=CC(=O)C(=O)c3ccccc32)cc1Cl	none
Cc1ccc2nc3c(cc(C(N)=S)c(=N)n3CCCOC(C)C)c(=O)n2c1	KLK7 zymogen act 14.2 (not shown: Neddyl block) | proKLK7 act conf inactive | EDANS-DABCYL int inactive
CC(c1nc2ccccc2[nH]1)n1c(=O)c(-c2cccs2)nc2ccccc21 (configuration not stated)	KLK7 zymogen act 190 (no result: Rin1 Abl inh) | proKLK7 act conf 22 | EDANS-DABCYL int inactive | K7 EDANS ctr 7.5
Cc1cccc(-c2nnc(SCC(=O)Nc3ccc(-c4nc5ccc(C)cc5s4)cc3)n2Cc2ccco2)c1	KLK7 zymogen act 68 (no result: Rin1 Abl inh, Neddyl block) | proKLK7 act conf 62 | EDANS-DABCYL int 92
COC(=O)Cc1c(C)nc2nc(-c3ccc(OC)cc3)[nH]n2c1=O	none (not shown: Neddyl block)
COC(=O)c1cc(Cl)ccc1NCC(N)c1ccccc1 (configuration not stated)	KLK7 zymogen act 18 (not shown: Neddyl block) | proKLK7 act conf inactive | EDANS-DABCYL int inactive
CCOCc1nnc(NC(C)=O)s1	none
CCOc1ccc(/C=N/NC(=O)c2nnn(-c3nonc3N)c2-c2cccs2)cc1	KLK7 zymogen act 80 (not shown: Neddyl block) | proKLK7 act conf inactive | EDANS-DABCYL int inactive
N#Cc1ccc(COn2nnc3ccccc32)cc1	none
CCN(C(=O)COC(=O)c1cc(-c2ccc(C)o2)nc2ccccc12)C1CCS(=O)(=O)C1 (configuration not stated)	KLK7 zymogen act 174.2 | proKLK7 act conf 202.2 | EDANS-DABCYL int 186.8
Cc1cccn2c(=O)c3cc(C(=O)NC4CCS(=O)(=O)C4)sc3nc12 (configuration not stated)	KLK7 zymogen act 22 (not shown: Neddyl block) | proKLK7 act conf 53 | EDANS-DABCYL int 43 | K7 EDANS ctr inactive
CC(C)Oc1ccc(OCCCN2CCCCCC2)cc1	none
Nc1ccc2c(c1)[nH]c(=O)c1cc(N)ccc12	KLK7 zymogen act 99 (not shown: Neddyl block) | proKLK7 act conf 61 | EDANS-DABCYL int 71
CCN(C(=O)COC(=O)c1ccccc1NCCO)C1CCS(=O)(=O)C1 (configuration not stated)	KLK7 zymogen act 25.5 (not shown: Neddyl block) | proKLK7 act conf 32.0 | EDANS-DABCYL int 35.3
CSCC[C@H](NC(=O)Cc1c(C)c2cc3c4c(oc3cc2oc1=O)CCCC4)C(=O)O	none (not shown: Neddyl block)
COc1cc2c(cc1OC)C(COc1cc(C)cc(C)c1)N(C(C)=O)CC2 (configuration not stated)	none
COc1cc(OC)cc(C(=O)NCC(=O)OCc2nc3ccccc3s2)c1	none
C[C@H](NC(=O)N1CCn2c1nc1ccccc12)C(=O)NCc1ccc2c(c1)OCO2	none
CCCCN(C=O)c1c(CC)nc2c(OCC(=O)c3ccc(F)cc3)cccn12	none
N=c1c(C(=O)NC2CCCC2)cc2c(=O)n3ccccc3nc2n1C1CCCC1	KLK7 zymogen act 50 | proKLK7 act conf inactive | EDANS-DABCYL int inactive
CCOC(=O)c1cc(=O)n2c(nc3ccccc32)[nH]1	KLK7 zymogen act 23 (not shown: Neddyl block) | proKLK7 act conf 77 | EDANS-DABCYL int 79
CCOP(=O)(OCC)c1ccc2ccc3ccccc3c(=O)c2c1	none
CC(OC(=O)C1CC1)C(=O)Nc1ncc(Cl)cc1Cl (configuration not stated)	none
O=C(NCc1cc(Cl)cc(Cl)c1)c1ccc2nc([C@H]3C[C@H](O)[C@@H](CO)O3)[nH]c2c1	none
COc1cc(/C=C/C(=O)Nc2nc3ccc(S(=O)(=O)NC(C)C)cc3s2)cc(OC)c1OC	KLK7 zymogen act 15 (not shown: Neddyl block) | proKLK7 act conf 59 | EDANS-DABCYL int 63

Source: PubChem (several laboratories)
